{
  "source": "PubChem BioAssay (NCI)",
  "note": "Compounds without any hit were thinned out: in the full panel of roughly 83,000, 20% have a hit.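 Negative percent growth values reflect cell death: -40 means 40% of the cells present at the start died, and -100 means all died.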 Calls of active or inactive are those of the source.",
  "data": [
    {"tested_on": "MOLT-4 leukemia", "assay": "NCI-60 one-dose screen, 48 h (100 = growth as untreated, 0 = no growth, -100 = all killed)", "settings": "10 µM unless noted", "protocol": "Growth inhibition of the MOLT-4 human tumor cell line is measured as a screen for anti-cancer activity. Cells are grown in 96 well plates and exposed to the test compound for 48 hours. Compounds are tested at a single concentration, which is 10^-5 M for most compounds. The reported endpoint is percent growth (GI% or GIPRCNT), where numbers from 0 - 100% represent growth inhibition, and numbers from -100% - 0 represent cell death. For example, a value of 40 represents 60% growth inhibition. A value of 0 means no net growth occurred over the course of the experiment. A value of -40 indicates 40% of cells at the beginning of the experiment died by the end of the experiment. A value of -100 means all cells are dead at the end of the experiment.\nNCI-60 Human Tumor Cell Lines Screen was performed using the standard one-dose NCI protocol, which is described in more detail at https://dtp.cancer.gov/discovery_development/nci-60/default.htm.\nCompounds with GIPRCNT values below 10 were considered active. Activity score was based on GIPRCNT using the following formula: […]\nScore is 0 for GIPRCNT values of 100 or above, 50 for GIPRCNT values of 0, and 100 for GIPRCNT values of -100.", "values": [
      {"smiles": "O=c1c2cc(F)ccc2sc2c(NCCCN3CCCC3)nc3ccccc3c12", "growth": "-14.5% (active)"},
      {"smiles": "COc1ccccc1NC(=O)N/C(N)=N/c1nc2ccccc2s1", "growth": "15.4% (inactive)"},
      {"smiles": "O=S(=O)(NCCCNc1cc(-c2c(-c3cccc(O)c3)nc3sccn23)ccn1)c1cccc(Cl)c1", "growth": "15.2% (inactive)"},
      {"smiles": "C[C@]12CC[C@@H]3c4cc(OC(F)F)c(O)cc4CC[C@H]3[C@@H]1CC[C@@H]2OS(N)(=O)=O", "growth": "25.3% (inactive)"},
      {"smiles": "CN(C)c1ccc(-c2cc(-c3ccc(Nc4nc(Nc5ccc(Cl)cc5)nc(Nc5ccc(Cl)cc5)n4)cc3)no2)cc1", "growth": "-24.7% (active)"},
      {"smiles": "COc1cc(/C=N/n2c(CN3CCOCC3)nc3ccccc3c2=O)cc(OC)c1OC", "growth": "103% (inactive)"},
      {"smiles": "Cc1cccc(Cc2cnc(NC(=O)c3ccc4nnsc4c3)s2)c1", "growth": "90.2% (inactive)"},
      {"smiles": "CC/C=C\\C[C@H](O)C/C=C1/C(=O)C=C[C@@H]1C/C=C\\CCCCO", "growth": "8.39% (active)"},
      {"smiles": "COc1ccc2c(c1)CCCN2c1c2ccccc2nc2ccccc12", "growth": "15.4% (inactive)"},
      {"smiles": "O=C(COc1ccc(/C=C2\\Oc3ccccc3C2=O)cc1)c1ccc(Cl)cc1", "growth": "87.9% (inactive)"},
      {"smiles": "CC/C=C/C/C=C/C/C=C/C/C=C/C/C=C/C/C=C/CCC(=O)Nc1ccn([C@@H]2O[C@H](CO)[C@@H](O)C2(F)F)c(=O)n1", "growth": "1.85% (active)"},
      {"smiles": "COc1cccc(-c2nc3sccn3c2/C=C/C(=O)c2ccc(C(F)(F)F)cc2)c1", "growth": "48.5% (inactive)"},
      {"smiles": "CCc1ccccc1-n1c(-c2ccc(Cl)cc2)cc(-c2ccc(Cl)cc2)c(C#N)c1=O", "growth": "31.8% (inactive)"},
      {"smiles": "CN(C)CCNc1nc2ccccc2c2c1c1c(n2Cc2ccccc2)-c2ccccc2C1=O", "growth": "-84.3% (active)"},
      {"smiles": "O=c1c2c3c(sc2nc(N/N=C/c2ccc(Br)cc2)n1Cc1ccccc1)CCCC3", "growth": "40.8% (inactive)"},
      {"smiles": "COc1c(CCC[P+](c2ccccc2)(c2ccccc2)c2ccccc2)cc2c(c1OC)OCO2", "growth": "33.3% (inactive)"},
      {"smiles": "CCc1ccccc1NC(=O)/C(C#N)=C/c1ccc(OC)cc1", "growth": "87.3% (inactive)"},
      {"smiles": "COc1cc(OC)cc(C2CC(=O)Nc3c2c(C)nn3-c2nc3ccccc3[nH]2)c1", "note": "(stereo not given)", "growth": "-8.06% (active)"},
      {"smiles": "COc1nc(N(C)O)nc(N(C)O)n1", "growth": "35.7% (inactive)"},
      {"smiles": "C[C@H]1[C@H]2[C@H]3CC[C@@H]4[C@@]5(C)C/C(=C/c6cccnc6)C(=O)C(C)(C)[C@@H]5CC[C@@]4(C)[C@]3(C)CC[C@]23CO[C@]1(C)[C@@H](C(=O)/C=C\\c1cccnc1)C3", "growth": "16.7% (inactive)"},
      {"smiles": "Clc1ccc(-c2c3ccc(=[N+]4CCCCC4)cc-3oc3cc(N4CCCCC4)ccc23)cc1", "growth": "-32.1% (active)"},
      {"smiles": "C=CC(=O)Nc1cccc(Oc2nccc(Nc3nnc(C4CC4)s3)n2)c1", "growth": "75.7% (inactive)"},
      {"smiles": "O=c1oc2ccccc2c(Cl)c1Cl", "growth": "37.5% (inactive)"},
      {"smiles": "COc1ccc(NC(=O)CSc2nnc(-c3cc(-c4ccccc4)nc4ccccc34)n2-c2ccccc2)cc1", "growth": "80.2% (inactive)"},
      {"smiles": "CCOC(=O)c1c(/C=C/C(=O)O)nc2ccccc2c1/C=C/c1ccccc1", "growth": "25.5% (inactive)"},
      {"smiles": "Cc1ccc(S(=O)(=O)n2cc(CNc3ccc(N4CCOCC4=O)cc3)c3ccccc32)cc1", "growth": "82.7% (inactive)"},
      {"smiles": "N#CC1=C(c2ccc(Br)cc2)NC(SCC(=O)c2ccc(Br)cc2)NC1=O", "note": "(stereo not given)", "growth": "92% (inactive)"},
      {"smiles": "O=C1CC(N2C(=O)/C(=C/C(Cl)=C\\c3ccc([N+](=O)[O-])cc3)SC2=S)C(=O)N1c1ccc(O)cc1", "note": "(stereo not given)", "growth": "2.92% (active)"},
      {"smiles": "CCOC(=O)c1c(-c2ccc(Cl)cc2)c(C#N)c(=O)n(-c2ccccc2CC)c1N", "growth": "70.3% (inactive)"},
      {"smiles": "CCN(CC)CCN1CC(O)=C(c2nc(-c3ccc(Cl)cc3)cs2)C1=N", "growth": "1.18% (active)"},
      {"smiles": "C=C1C(=O)O[C@H]2[C@H]1CC/C(COC(=O)C(=O)c1cn(C)c3ccc(OC)cc13)=C\\CC[C@@]1(C)O[C@@H]21", "growth": "-16.6% (active)"},
      {"smiles": "COc1ccc(NC(=O)CSc2nnc(-c3cc(-c4ccc(S(N)(=O)=O)cc4)nc4ccccc34)n2-c2ccccc2)cc1", "growth": "58% (inactive)"},
      {"smiles": "O=Cc1c[nH]c2ccc(-c3csc4ccccc34)cc12", "growth": "15.7% (inactive)"},
      {"smiles": "c1ccc(-c2nc([P+](c3ccccc3)(c3ccccc3)c3ccccc3)c(N3CCOCC3)o2)cc1", "growth": "7.65% (active)"},
      {"smiles": "COc1cc2c(cc1-c1c(C)noc1C)ncc1nc(C3CCC(F)(F)CC3)n(C3CCC(OC(F)F)CC3)c12", "note": "(stereo not given)", "growth": "59.7% (inactive)"},
      {"smiles": "O=C(/C=C/c1cccc(O)c1)c1cccc(-n2cc(-c3ccc4ccccc4c3)[nH]c2=O)c1", "growth": "-1.37% (active)"},
      {"smiles": "N=C1C(c2nc(-c3ccc(Br)cc3)cs2)=C(O)CN1Cc1cccnc1", "growth": "68.5% (inactive)"},
      {"smiles": "Cc1ccccc1NC(=O)N/C(N)=N/c1nc(-c2cccc([N+](=O)[O-])c2)cs1", "growth": "30.2% (inactive)"},
      {"smiles": "CCCCN(CCCC)CC(C)(C)C(O)c1ccc(OC)c2ccccc12", "note": "(stereo not given)", "growth": "27.6% (inactive)"},
      {"smiles": "NC[C@H](O)c1ccc(O)c(O)c1", "growth": "115% (inactive)"}
    ]}
  ]
}
